From PubChem BioAssay
Compounds with a hit are over-represented: about 19% of the library has one in this group of screens.
HT1080NT lethal = kills 2HG-producing HT-1080-NT fibrosarcoma cells; Potency, µM (highest dose often 46.1 µM), for the others: at the top dose activity, negative = less viability, actives largely listed as cytotoxic; 360,000 tested, 1.6% active; HT-1080-NT fibrosarcoma viability, CellTiter-Glo ATP luminescence, 48 h;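 further: NT is the 2HG producing partner of a matched IDH1 knockdown line; potency means the concentration at half of the fitted maximal effect; 0% = DMSO-treated cells and -100% = media-only wells without cells; nearly all actives have a fitted effect of over 55% in size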
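Compounds were tested in concentration-response format on HT-1080-NT cells for 48 hours at 37 degrees C. Cell viability came from CellTiter-Glo luminescence; curves were classified by r2, response magnitude and activity.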
HT1080 IDH1KD tx = kills HT-1080 cells with IDH1 knockdown; 360,000 tested, 2% active; AID 686971; Potency, µM (top dose mostly 46.1 µM), for inactives: top-dose activity, negative = toxicity, usual class: cytotoxic; HT-1080 IDH1 knockdown viability, ATP luminescence, 48 h;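 further: potency means the concentration at half of the fitted maximal effect; 0% = DMSO wells and -100% = cell-free medium wells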
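Assay cells: HT-1080 with IDH1 knockdown, 750 per well, RPMI/5% FBS. Exposure: 48 h at 37 °C following 2 h pre-incubation. Read: CellTiter-Glo luminescence; fitted concentration-response, curve class assigned.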
DT40 TDP1 no CPT = qHTS for Inhibitors of human tyrosyl-DNA phosphodiesterase 1 (TDP1): qHTS in cells in absence of CPT; DT40 Tdp1-/- hTDP1 cells, no CPT, ATP luminescence, 48 h; 420,000 tested, 15% active; Potency, µM (top dose mostly 46.2 µM), for inactives: at the highest dose activity change, negative = growth inhibition, usual class: inhibitors; further: potency means the concentration at half of the fitted maximal effect; nearly all actives have a fitted effect of over 55% in size
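Camptothecin absent (DMSO only). Human TDP1-complemented DT40 knockout cells, 400 cells/well, 37 °C for minimum 48 hr; ATP measured via CellTiter-Glo, 30 min dark incubation, luminescence.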
TDP1 cell CPT = growth inhibition of DT40 Tdp1-/-;hTDP1 cells with camptothecin (screen for TDP1 inhibitors); chicken DT40 Tdp1-/-;hTDP1 cells + 20 nM CPT, ATP luminescence, 48 h; Potency, µM (top dose mostly 46.2 µM), for the others: at the highest dose activity change, negative = growth inhibition, usual class: inhibitors; 420,000 tested, 12% active; AID 686979; further: potency means the concentration at half of the fitted maximal effect; nearly all actives have a fitted effect of over 55% in size
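Chicken DT40 Tdp1-/- cells complemented with human TDP1, 400 cells/well, exposed to compounds plus 20 nM camptothecin for at least 48 h at 37 C; viability read as ATP content by CellTiter-Glo luminescence.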
IL1B secr inh = inhibitors of inflammasome signaling (IL-1 beta secretion). 360,000 tested, 4.7% active. THP-1 LPS/ATP IL-1B secretion, AlphaLISA, 16 h; stronger effect = lower value. activity change, % at 57.5 µM; in the data active means activity change below about -50%; inconclusive means mostly about -30% to -49%
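THP-1 cells pretreated 1 hr with compounds (up to 57.5 uM final), then stimulated with LPS (250 ng/mL final) plus ATP (1.25 mM final); secreted IL-1B measured by AlphaLISA after 16 hr, decreased signal indicating inhibition.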
An asterisk follows results filed as active; u = inconclusive; x = no result given. Unless noted, the call rests on the fitted dose curve; in most records, active means well fitted curve in the direction sought with a large enough effect; inconclusive means small, poorly fitted or top-dose-only effect, or another doubt; inactive means no such curve, though single readings can be large; an effect the other way counts as inactive or inconclusive. Unless noted, on the % scale 0 is the no-effect control and ±100 the full control effect.

SMILES | HT1080NT lethal | HT1080 IDH1KD tx | DT40 TDP1 no CPT | TDP1 cell CPT | IL1B secr inh
COc1ccc(S(=O)(=O)N2CCOC23CCN(S(=O)(=O)c2cccs2)CC3)cc1 | 7% | 9% | 16µM* | 13µM* | 1
CCOc1ccc(NC(=O)CN2CCCC2c2cccs2)cc1S(=O)(=O)N1CCCCC1 (stereo unspecified) | 1% | -3% | 15µM* | 15µM* | -8
NCCOc1ccc(C23CC4CC(CC(C4)C2)C3)cc1 | 1% | u | 3.7µM* | 3.7µM* | -81*
CCOc1ccccc1-c1nc(-c2cc3ccc(C)cc3[nH]c2=O)no1 | 1% | -2% | u | 26µM* | -22
CCc1nnc(NC(=O)c2ccc(OC)cc2)s1 | 28% | 21% | 8% | -16% | -18
CCOC(=O)c1cnc2cc(C(F)(F)F)ccc2c1N1CCN(c2ccc(F)cc2)CC1 | x | x | 21µM* | u | x
CC1=C(C(=O)N(C)C)CC(CC(=O)NCCCN(C)C)C(=O)N1Cc1ccccc1 (stereo unspecified) | 1% | 6% | -11% | -2% | 5
O=C1C2C3C=CC(C4CC34)C2C(=O)N1CCCCN1CCN(c2ccc(F)cc2)CC1 (stereo unspecified) | -17% | -14% | u | u | -15
CCOc1ccc(CNc2ccc3c(c2)ncn3C)cc1 | 5% | 1% | u | -12% | -6
FC(F)(F)c1ccccc1Cc1c(-c2cccc(Br)c2)nc2ccc(Br)cn12 | 27% | 20% | u | u | 0
C=CCC[C@@H](Cc1ccc(F)cc1)C(=O)OC[C@@H](C)NC(=O)[C@@H](CC=C)CC(=O)N[C@H](CO)Cc1ccccc1 | -13% | -19% | u | 15µM* | u
N#Cc1ccc(C(=O)OCC(=O)N2CCOCC2)cc1 | 21% | 17% | 3% | 9% | 34
CC(C)[C@H]1CN=C2N(C[C@H](C)NC(=O)CCC3CCCCC3)[C@H](Cc3ccc(O)cc3)CN21 | -22% | u | 6.5µM* | 6.5µM* | 0
OC(c1ccc(Cl)c(F)c1)c1ncc(-c2ccc(Oc3ccccc3)cc2)[nH]1 (stereo unspecified) | u | u | u | 23µM* | u
CC(=O)C1=C(C)NC(=O)CC1c1ccccc1Cl (stereo unspecified) | 0% | -2% | -24% | 0% | -26
O=[N+]([O-])c1cc(-c2cnc3ccccc3n2)ccc1Oc1ccc(Br)cc1 | 0% | -10% | 13µM* | u | -15
Cc1cccc(CCNS(=O)(=O)c2ccc3c(c2)CCN3C(=O)CCC(=O)O)c1 | 1% | 1% | 21% | 0% | 22
CCCC(=O)Nc1nnc(SCC(=O)NCc2ccc3c(c2)OCO3)s1 | -2% | 1% | -6% | 5% | 18
CCOC(=O)c1cnc(-n2nc(C)cc2C)nc1NNc1nc(C)cc(C)n1 | 2% | 0% | -23% | -4% | 14
CCOCCCNC(=O)c1[nH]c2cc(C)ccc2c1Sc1ccc(Cl)cc1 | x | x | -21% | u | x
CCc1cccc(NC(=O)Cn2c(C(=O)OC)cc3occc32)c1 | x | x | -14% | 7% | x
O=C1NCCOC(=O)[C@H](Cc2ccc(F)cc2)C/C=C\C[C@H]1CC(=O)N(CCO)Cc1ccccc1 | 7% | 3% | 9.2µM* | 8.2µM* | 6
COC(=O)c1cc(NC(=O)Cc2cccs2)cc(C(=O)OC)c1 | -8% | -4% | -10% | 4% | 2
COc1cccc(CNCCSc2nnnn2C)c1OCc1ccc(Cl)cc1Cl | x | x | 23µM* | 16µM* | x
COc1cc2c(cc1OC)C(c1ccc(N)cc1)=NNC(=O)C2 | x | x | 15µM* | 21µM* | x
SMILES | HT1080NT lethal | HT1080 IDH1KD tx | DT40 TDP1 no CPT | TDP1 cell CPT | IL1B secr inh
N#CC(=C1C=C(Br)C(=NO)C=C1Cl)c1ccc(Cl)cc1 | -20% | -19% | 2.6µM* | 4.6µM* | u
CCOc1ccc(-n2nc3ccc(NC(=O)c4ccc5c(c4)OCCO5)cc3n2)cc1 | 6% | 20% | 5.8µM* | 3.3µM* | -6
O=C(Nc1ccccc1)C1=C[C@H](c2csc3ccccc23)C[C@H](OCc2ccc(CO)cc2)O1 | -3% | -18% | 16µM* | 16µM* | u
COC(=O)c1ccc(C(=O)NC2CCCc3c2cnn3-c2ccc(C)c(C)c2)cc1 (stereo unspecified) | 15µM* | 23µM* | 1µM* | 1.3µM* | 8
COc1ccc(NC(=O)Cn2ccn(-c3ccccc3)c(=O)c2=O)cc1 | x | x | 2% | -3% | x
CCOc1ccc(-c2nnc(SCC(=O)Nc3cccc(OC)c3)nc2-c2ccc(OCC)cc2)cc1 | x | x | -7% | -13% | x
O=C(OC1CCOC1=O)c1cc(-c2ccc(Cl)cc2)nc2ccccc12 (stereo unspecified) | 0% | 2% | -11% | 3% | 5
COCCNC(=O)CSc1nc2cc3c(cc2c(=O)n1Cc1ccc(C(=O)NCCc2ccc(OC)c(OC)c2)cc1)OCO3 | x | x | 21µM* | 8.2µM* | x
C[C@H](OC(=O)NCc1ccc(C(F)(F)F)cc1)[C@@H]1O[C@@]2(C)CCC[C@@H]1O2 | 1% | 7% | u | u | 2
O=C(Nc1ccccc1)Nc1ccc(F)cc1F | -1% | -5% | 23µM* | u | -12
CC(C)Sc1nnc2n(CCc3ccccc3)c(=O)c3c4c(sc3n12)COC(C)(C)C4 | 7% | 17% | 21µM* | 23µM* | 9
CC1CC2=C(NC(=S)NC2c2ccc(F)cc2)/C(=C/c2ccc(F)cc2)C1 (stereo unspecified) | 10µM* | u | u | u | -20
CC(C)[C@H](NC(=O)N1CCn2c1nc1ccccc12)C(=O)NCc1ccccc1Cl | -8% | -7% | u | u | 2
CCN(CC(=O)Nc1ccccc1C(F)(F)F)C(=O)c1ccc2[nH]c3c(c2c1)CC(C)CC3 (stereo unspecified) | -3% | -23% | 18µM* | u | -62*
CCOc1cc2c(cc1OC)C(NC(=O)c1ccco1)CC2=O (stereo unspecified) | 3% | 3% | 1% | 3% | 1
CCC(=O)Nc1ccc2c(c1)C(=O)N(C1CCCCC1)C2=O | -3% | -18% | u | u | -26
O=C(Nc1ccnn1C1CCN(Cc2ccccc2F)CC1)C1CCCC1 | 5% | 1% | -16% | -1% | -13
Cc1ccc(CN(c2ccc(C(=O)N3CCc4ccccc4C3)cc2)S(C)(=O)=O)cc1 | -7% | -27% | 15µM* | u | 4
O=C(CSc1ccccc1)NCc1ccc2c(c1)CCN2C(=O)c1ccc(F)cc1 | x | x | -20% | -3% | x
Cc1oc(-c2ccccc2F)nc1CSCC(=O)NCCc1ccccc1 | x | x | 18µM* | 13µM* | x
O=C(COc1ccc(Cl)cc1Cl)N/N=C/c1ccc(OC2OC(CO)C(O)C(O)C2O)cc1 (stereo unspecified) | -22% | -5% | -4% | -9% | -12
